Of roughly 8,800 targets only a part is listed; those with a hit were picked by preference. About 0.5% of all pairs of compound and target were hits.
What was measured:
Experiment in all cases: log2 fold change, soluble protein after heating vs DMSO (PISA); higher = thermal stabilisation; K562 lysate, 10 uM; active = over 0.2 and 3.5 SD of the protein, either way, in both replicates (recomputed)
erlotinib = compound: C#Cc1cccc(Nc2ncnc3cc(OCCOC)c(OCCOC)cc23)c1 [erlotinib]
Outline: (§1)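 Log-two fold change in thermal stability relative to solvent controls is reported from duplicates. For each sample, crude K562 extract from dounce-homogenised pellets in PBS pH 7.4 with 1 mM MgCl2, at 1 mg/mL protein, was treated with 10 μM compound for 30 min. Aliquots heated for 3 min across 48°C-58°C were pooled, brought to 0.5% NP-40 at 4°C and cleared at 21,000xg for 90 min. The supernatant was quantified by TMTpro 16plex LC-MS/MS with channel sums equalised.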

[1] = compound: C/C(=N\NC(=O)C1=CC(=CC=C1)S(=O)(=O)N2CCOCC2)/C3=C(C=CC(=C3)Cl)O
Outline: as §1

[2] = compound: C1=CC(=CC=C1C2=NC3=C(N2)C=C(C=C3)C(=O)N)OC4=CC=C(C=C4)Cl
Outline: as §1

[3] = compound: C1=CC2=C(C=CC(=C2)/C=C\3/C(=O)NC(=NCC4=CC=CS4)S3)N=C1
Outline: as §1

[4] = compound: C1=CC2=NC=CN=C2C=C1/C=C/3\C(=O)NC(=O)S3
Outline: as §1

[5] = compound: C1=CC=C(C=C1)C2=NC(=C(N2)C3=CC=NC=C3)C4=CC(=C(C=C4)Cl)O
Outline: as §1

[6] = compound: C1=CC=C2C(=C1)C3=NNC4=CC=CC(=C43)C2=O
Outline: as §1

[7] = compound: C1CCN(C1)C(=O)NC2=CC=CC(=C2)NC3=NC=C(C(=N3)NCCC4=CN=CN4)Br
Outline: as §1

[8] = compound: C1CN(CCC1(CC2=CC=C(C=C2)Cl)N)C3=NC=NC4=C3C=CN4
Outline: as §1

IRAK-1-4 Inhibitor I = compound: C1COCCN1CCN2C3=CC=CC=C3N=C2NC(=O)C4=CC(=CC=C4)[N+](=O)[O-] [IRAK-1-4 Inhibitor I]
Outline: as §1

Measured: log2 fold change

SPATS2 (UniProt Q86XZ4)
UniProt Q86XZ4, sequence (Q86XZ4 whole entry, looked up): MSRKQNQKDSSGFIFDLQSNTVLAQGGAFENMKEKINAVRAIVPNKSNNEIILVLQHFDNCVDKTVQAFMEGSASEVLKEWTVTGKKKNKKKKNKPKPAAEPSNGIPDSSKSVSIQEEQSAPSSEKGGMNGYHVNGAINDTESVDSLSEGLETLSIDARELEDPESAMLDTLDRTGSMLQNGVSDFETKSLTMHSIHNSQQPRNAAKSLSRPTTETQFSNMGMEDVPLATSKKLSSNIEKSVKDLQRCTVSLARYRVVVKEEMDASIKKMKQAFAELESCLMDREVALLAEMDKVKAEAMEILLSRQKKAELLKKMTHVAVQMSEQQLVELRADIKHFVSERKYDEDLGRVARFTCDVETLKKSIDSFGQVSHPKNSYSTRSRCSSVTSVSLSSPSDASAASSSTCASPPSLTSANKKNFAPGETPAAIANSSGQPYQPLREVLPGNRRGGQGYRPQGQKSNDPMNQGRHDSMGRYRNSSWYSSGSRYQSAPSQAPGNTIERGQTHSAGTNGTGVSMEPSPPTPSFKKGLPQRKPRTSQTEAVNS
inactive: erlotinib -0.012 | [1] -0.127 | [2] -0.042 | [3] 0.028 | [4] -0.007 | [5] 0.017 | [6] -0.081 | [7] 0.063 | [8] 0.043 | IRAK-1-4 Inhibitor I -0.066

STK38 (UniProt Q15208)
UniProt Q15208, sequence (Q15208 whole entry, looked up): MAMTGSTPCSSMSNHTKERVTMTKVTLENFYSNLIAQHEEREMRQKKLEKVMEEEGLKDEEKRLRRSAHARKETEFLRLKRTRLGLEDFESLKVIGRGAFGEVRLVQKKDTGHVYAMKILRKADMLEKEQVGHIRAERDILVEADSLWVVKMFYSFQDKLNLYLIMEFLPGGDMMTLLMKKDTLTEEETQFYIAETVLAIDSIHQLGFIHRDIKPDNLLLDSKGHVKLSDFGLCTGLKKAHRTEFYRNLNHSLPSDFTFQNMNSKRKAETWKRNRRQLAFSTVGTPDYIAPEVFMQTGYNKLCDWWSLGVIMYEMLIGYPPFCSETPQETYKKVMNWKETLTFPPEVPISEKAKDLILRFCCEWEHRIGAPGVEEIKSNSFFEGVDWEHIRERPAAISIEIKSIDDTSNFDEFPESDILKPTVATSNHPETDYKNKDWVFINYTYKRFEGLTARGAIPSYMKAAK
inactive: erlotinib -0.018 | [1] -0.029 | [2] -0.063 | [3] -0.005 | [4] 0.038 | [5] 0.029 | [6] 0.176 | [7] -0.002 | [8] 0.055 | IRAK-1-4 Inhibitor I -0.006

SMG5 (UniProt Q9UPR3)
UniProt Q9UPR3, sequence (Q9UPR3 whole entry, looked up): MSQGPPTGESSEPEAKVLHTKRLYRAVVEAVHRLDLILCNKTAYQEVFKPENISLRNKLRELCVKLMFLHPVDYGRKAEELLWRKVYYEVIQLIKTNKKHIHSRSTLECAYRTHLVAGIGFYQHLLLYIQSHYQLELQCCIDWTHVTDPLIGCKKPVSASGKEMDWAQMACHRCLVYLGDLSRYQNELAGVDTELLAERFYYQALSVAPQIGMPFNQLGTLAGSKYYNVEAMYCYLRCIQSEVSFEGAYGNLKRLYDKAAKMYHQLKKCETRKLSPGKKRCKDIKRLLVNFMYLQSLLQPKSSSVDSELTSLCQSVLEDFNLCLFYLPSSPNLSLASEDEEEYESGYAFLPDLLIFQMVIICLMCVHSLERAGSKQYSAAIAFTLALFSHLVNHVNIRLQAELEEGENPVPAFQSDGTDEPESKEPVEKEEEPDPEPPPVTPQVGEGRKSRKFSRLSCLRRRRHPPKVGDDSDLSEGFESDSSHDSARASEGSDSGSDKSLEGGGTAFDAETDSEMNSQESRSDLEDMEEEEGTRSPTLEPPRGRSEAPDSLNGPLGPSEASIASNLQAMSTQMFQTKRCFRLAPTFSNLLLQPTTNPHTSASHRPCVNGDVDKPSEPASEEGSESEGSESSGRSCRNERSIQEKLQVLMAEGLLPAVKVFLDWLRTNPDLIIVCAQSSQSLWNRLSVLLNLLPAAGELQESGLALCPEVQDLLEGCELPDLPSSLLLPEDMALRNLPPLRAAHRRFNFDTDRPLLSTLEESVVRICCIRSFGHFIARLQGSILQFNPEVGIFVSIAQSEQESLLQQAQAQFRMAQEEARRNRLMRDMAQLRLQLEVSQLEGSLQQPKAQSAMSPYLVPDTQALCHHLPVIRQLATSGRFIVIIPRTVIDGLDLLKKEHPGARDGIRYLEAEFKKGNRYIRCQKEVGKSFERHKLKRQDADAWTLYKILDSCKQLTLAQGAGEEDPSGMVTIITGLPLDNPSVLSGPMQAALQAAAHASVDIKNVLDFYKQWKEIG
inactive: erlotinib -0.037 | [1] -0.038 | [2] 0.028 | [3] -0.008 | [4] -0.012 | [5] -0.074 | [6] -0.035 | [7] -0.004 | [8] -0.043 | IRAK-1-4 Inhibitor I 0.007

SOAT1 (UniProt P35610)
UniProt P35610, sequence (P35610 whole entry, looked up): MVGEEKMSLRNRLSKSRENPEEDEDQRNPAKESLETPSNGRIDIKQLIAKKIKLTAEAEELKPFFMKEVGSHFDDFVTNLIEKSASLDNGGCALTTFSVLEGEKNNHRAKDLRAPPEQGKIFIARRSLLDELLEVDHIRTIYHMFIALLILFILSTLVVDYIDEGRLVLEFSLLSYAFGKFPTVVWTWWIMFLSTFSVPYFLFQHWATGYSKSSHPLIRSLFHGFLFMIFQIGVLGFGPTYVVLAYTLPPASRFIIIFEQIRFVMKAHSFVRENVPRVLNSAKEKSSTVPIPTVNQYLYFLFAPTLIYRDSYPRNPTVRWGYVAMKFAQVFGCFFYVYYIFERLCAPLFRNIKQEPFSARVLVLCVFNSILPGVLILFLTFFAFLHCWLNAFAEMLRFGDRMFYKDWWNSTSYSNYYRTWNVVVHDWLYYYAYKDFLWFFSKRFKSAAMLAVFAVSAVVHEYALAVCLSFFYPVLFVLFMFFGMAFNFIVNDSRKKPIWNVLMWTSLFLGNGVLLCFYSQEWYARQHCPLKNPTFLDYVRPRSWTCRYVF
inactive: erlotinib 0.06 | [1] -0.007 | [2] -0.042 | [3] 0 | [4] -0.048 | [5] 0.056 | [6] -0.058 | [7] -0.056 | [8] -0.019 | IRAK-1-4 Inhibitor I 0

SLC38A1 (UniProt Q9H2H9)
UniProt Q9H2H9, sequence (Q9H2H9 whole entry, looked up): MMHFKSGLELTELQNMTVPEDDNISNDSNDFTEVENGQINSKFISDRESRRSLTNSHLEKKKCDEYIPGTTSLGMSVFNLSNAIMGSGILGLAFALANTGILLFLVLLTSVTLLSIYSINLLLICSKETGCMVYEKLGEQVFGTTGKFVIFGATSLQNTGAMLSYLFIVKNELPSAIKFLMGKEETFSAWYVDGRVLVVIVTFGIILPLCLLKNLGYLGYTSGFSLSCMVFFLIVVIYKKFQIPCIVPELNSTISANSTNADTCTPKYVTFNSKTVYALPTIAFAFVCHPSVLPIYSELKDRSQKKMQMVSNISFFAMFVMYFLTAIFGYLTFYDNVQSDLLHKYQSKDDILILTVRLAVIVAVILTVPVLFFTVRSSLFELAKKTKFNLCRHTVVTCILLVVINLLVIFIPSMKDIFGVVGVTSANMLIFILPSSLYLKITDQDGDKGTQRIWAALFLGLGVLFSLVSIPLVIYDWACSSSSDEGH
inactive: erlotinib -0.01 | [1] -0.029 | [2] 0.056 | [3] 0.007 | [4] 0.01 | [5] 0.039 | [6] -0.061 | [7] -0.027 | [8] 0.026 | IRAK-1-4 Inhibitor I 0.053

SPATA5L1 (UniProt Q9BVQ7)
UniProt Q9BVQ7, sequence (Q9BVQ7 whole entry, looked up): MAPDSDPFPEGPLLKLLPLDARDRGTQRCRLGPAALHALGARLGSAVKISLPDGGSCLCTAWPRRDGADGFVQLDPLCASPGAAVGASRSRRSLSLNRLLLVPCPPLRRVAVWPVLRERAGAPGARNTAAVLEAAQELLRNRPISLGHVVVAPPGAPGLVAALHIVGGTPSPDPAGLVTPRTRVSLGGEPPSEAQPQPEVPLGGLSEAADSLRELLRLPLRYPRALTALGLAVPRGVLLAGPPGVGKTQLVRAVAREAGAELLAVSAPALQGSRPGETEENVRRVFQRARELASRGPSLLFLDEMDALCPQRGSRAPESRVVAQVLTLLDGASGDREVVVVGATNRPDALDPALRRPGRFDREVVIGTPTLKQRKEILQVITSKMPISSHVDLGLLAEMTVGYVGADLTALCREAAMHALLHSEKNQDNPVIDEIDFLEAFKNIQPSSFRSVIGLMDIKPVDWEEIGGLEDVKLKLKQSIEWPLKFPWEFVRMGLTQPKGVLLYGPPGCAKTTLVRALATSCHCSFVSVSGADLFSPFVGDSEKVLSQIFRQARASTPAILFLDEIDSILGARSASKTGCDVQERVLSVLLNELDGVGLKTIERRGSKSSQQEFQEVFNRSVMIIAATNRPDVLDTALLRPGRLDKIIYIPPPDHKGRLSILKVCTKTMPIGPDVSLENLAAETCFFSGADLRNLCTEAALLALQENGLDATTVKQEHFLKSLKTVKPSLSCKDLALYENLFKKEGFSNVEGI
inactive: erlotinib 0.09 | [1] -0.053 | [2] -0.017 | [3] 0.044 | [4] 0.004 | [5] 0.069 | [6] 0.01 | [7] 0.027 | [8] 0.032 | IRAK-1-4 Inhibitor I 0.015

SLC25A17 (UniProt O43808)
UniProt O43808, sequence (O43808 whole entry, looked up): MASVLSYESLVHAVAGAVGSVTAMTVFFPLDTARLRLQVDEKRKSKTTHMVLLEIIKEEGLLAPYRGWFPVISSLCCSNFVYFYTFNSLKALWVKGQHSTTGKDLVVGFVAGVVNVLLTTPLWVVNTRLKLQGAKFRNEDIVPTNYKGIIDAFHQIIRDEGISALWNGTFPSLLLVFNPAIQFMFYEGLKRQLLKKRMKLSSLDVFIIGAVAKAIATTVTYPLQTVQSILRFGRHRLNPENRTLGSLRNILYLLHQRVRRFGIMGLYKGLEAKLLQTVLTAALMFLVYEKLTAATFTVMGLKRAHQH
inactive: erlotinib 0.035 | [1] 0.057 | [2] 0.061 | [3] 0.014 | [4] -0.015 | [5] 0.012 | [6] -0.021 | [7] 0.012 | [8] 0.03 | IRAK-1-4 Inhibitor I 0.056
